In PubChem BioAssay AID1159580 (chemical genetic matrix, 2015):
Screen size: about 5,500 compounds; about 2,000 (36%) were called active. Another 18% or so got no clear call; they are omitted. No stated cut-off is given here; in the data, active means normalized growth mostly below about 0.91 (no sharp cut-off); inconclusive means no clear call, values can overlap the other calls; inactive means mostly above about 0.92. This is one part of the list.

Experiment: chemical genetic growth profiling, strain panel (AID 1159580);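 further: tested at 20 µM; growth read once vehicle control cultures reached saturation at 30 °C; 1 = growth at the plate median or of vehicle wells; lower values mean less growth of the strain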
Conditions: S. cerevisiae deletion strains, growth OD

Measured: normalized growth

[N-]=[N+]=CC(=O)OCC(N)C(=O)O (centres undefined)
inactive: locus YAL021C, strain ccr4, active compounds read low 0.994 | locus YAL026C, strain drs2, active compounds read low 0.988 | locus YAL030W, strain snc1, active compounds read low 1.02 | locus YBL061C, strain skt5, active compounds read low 1.01 | locus YBR009C, strain hhf1, active compounds read low 0.979 | locus YBR023C, strain chs3, active compounds read low 0.995 | locus YBR171W, strain sec66, active compounds read low 1.02 | locus YBR231C, strain swc5, active compounds read low 1.03 | locus YBR279W, strain paf1, active compounds read low 0.98 | locus YCL011C, strain gbp2, active compounds read low 0.983 | locus YCL016C, strain dcc1, active compounds read low 0.958 | locus YCL061C, strain MRC1, active compounds read low 1.02 | locus YCL069W, strain vba3, active compounds read low 1 | locus YCR088W, strain abp1, active compounds read low 1.01 | locus YDL005C, strain med2, active compounds read low 0.992 | locus YDL040C, strain nat1, active compounds read low 1 | locus YDR001C, strain nth1, active compounds read low 0.995 | locus YDR069C, strain doa4, active compounds read low 1.03 | locus YDR137W, strain rgp1, active compounds read low 0.99 | locus YDR159W, strain sac3, active compounds read low 0.978 | locus YDR195W, strain ref2 1.03 | locus YDR297W, strain sur2, active compounds read low 1.02 | locus YDR334W, strain swr1, active compounds read low 1 | locus YDR335W, strain msn5, active compounds read low 1.01 | locus YDR392W, strain spt3, active compounds read low 0.931 | locus YEL003W, strain gim4, active compounds read low 1.01 | locus YEL037C, strain rad23, active compounds read low 1 | locus YEL061C, strain CIN8 (second series), active compounds read low 1 | locus YER015W, strain faa2, active compounds read low 1.01 | locus YER016W, strain bim1, active compounds read low 0.995 | locus YER111C, strain swi4, active compounds read low 1 | locus YER155C, strain BEM2 (second series), active compounds read low 1.05 | locus YFR010W, strain ubp6, active compounds read low 1.01 | locus YGL167C, strain pmr1, active compounds read low 1.02 | locus YGL173C, strain kem1, active compounds read low 1.02 | locus YGL227W, strain vid30, active compounds read low 1.01 | locus YGL240W, strain doc1, active compounds read low 1.04 | locus YGL253W, strain hxk2, active compounds read low 0.973 | locus YHR013C, strain ard1, active compounds read low 1.01 | locus YHR027C, strain rpn1, active compounds read low 0.995 | locus YHR030C, strain SLT2, active compounds read low 0.967 | locus YHR079C, strain IRE1, active compounds read low 0.977 | locus YHR142W, strain chs7, active compounds read low 0.976 | locus YJL092W, strain hpr5, active compounds read low 1.01 | locus YJL095W, strain BCK1 (second series), active compounds read low 1.01 | locus YJL095W, strain BCK1, active compounds read low 0.977 | locus YJL115W, strain asf1, active compounds read low 1.01 | locus YJL129C, strain trk1, active compounds read low 1.01 | locus YJL154C, strain vps35, active compounds read low 1 | locus YJL164C, strain tpk1, active compounds read low 0.985 | locus YJL166W, strain qcr8, active compounds read low 1.05 | locus YJR066W, strain TOR1, active compounds read low 0.936 | locus YKL160W, strain elf1, active compounds read low 1.02 | locus YKR026C, strain gcn3, active compounds read low 1 | locus YKR091W, strain srl3, active compounds read low 1.01 | locus YLL001W, strain dnm1, active compounds read low 1.04 | locus YLL026W, active compounds read low 1.01 | locus YLL041C, strain sdh2, active compounds read low 1 | locus YLR027C, strain aat2, active compounds read low 1.01 | locus YLR113W, strain HOG1, active compounds read low 0.964 | locus YLR221C, strain rsa3, active compounds read low 0.976 | locus YLR258W, strain gsy2, active compounds read low 0.994 | locus YLR262C, strain YPT6 (second series), active compounds read low 1.02 | locus YLR320W, strain mms22, active compounds read low 0.991 | locus YLR342W, strain FKS1, active compounds read low 1.04 | locus YLR357W, strain rsc2, active compounds read low 1 | locus YLR370C, strain arc18, active compounds read low 1.01 | locus YLR384C, strain iki3, active compounds read low 1 | locus YML120C, strain ndi1, active compounds read low 1 | locus YMR058W, strain fet3, active compounds read low 1.01 | locus YMR125W, strain sto1, active compounds read low 0.984 | locus YMR129W, active compounds read low 0.999 | locus YMR205C, strain PFK2, active compounds read low 1.03 | locus YMR231W, strain pep5, active compounds read low 1 | locus YNL071W, strain lat1, active compounds read low 0.992 | locus YNL183C, strain NPR1, active compounds read low 0.937 | locus YNL209W, strain ssb2, active compounds read low 0.989 | locus YNL248C, strain rpa49, active compounds read low 0.976 | locus YNL322C, strain KRE1 (second series), active compounds read low 0.999 | locus YNR049C, strain mso1, active compounds read low 1 | locus YOR001W, strain rrp6, active compounds read low 1.02 | locus YOR070C, strain gyp1, active compounds read low 0.995 | locus YOR080W, strain dia2, active compounds read low 1.02 | locus YOR083W, strain WHI5, active compounds read low 0.992 | locus YOR106W, strain vam3, active compounds read low 1.03 | locus YOR231W, strain MKK1, active compounds read low 0.976 | locus YOR265W, strain rbl2, active compounds read low 0.998 | locus YOR270C, strain vph1, active compounds read low 1.03 | locus YOR290C, strain snf2, active compounds read low 0.961 | locus YPL051W, strain arl3, active compounds read low 1.01 | locus YPL078C, strain atp4, active compounds read low 1.03 | locus YPL106C, strain sse1, active compounds read low 0.966 | locus YPL240C, strain hsp82, active compounds read low 0.99 | locus YPL256C, strain CLN2, active compounds read low 1
